Results published in PubChem BioAssay (NCATS).
Records with an inconclusive call do not appear. Unmarked numbers belong to inactive results. Activity calls are given as the source filed them. Calls come from the whole dose curve; as a rule, active = well fitted inhibition curve with a large enough effect; inconclusive = small, poorly fitted or top-dose-only effect; inactive = flat fitted curve, though single readings scatter.

Tested on: Zika virus NS2B-NS3 protease
Assay: Primary screen GU AMC qHTS for Zika virus inhibitors (AID 1347154); note: nearly all actives have a fitted effect of over 70% in size;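 for activity change, negative = inhibition: 0% = no-inhibitor control and -100% = no-enzyme control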
Details: Zika NS2B-NS3 unlinked protease, AMC fluorogenic substrate; series mostly up to 54.1 µM; activity change, negative = inhibition: at the top concentration
Summary of the method: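 Unlinked Zika NS2B hydrophilic domain–NS3 protease complex at 25 nM in 10 mM Tris-HCl pH 8.0, 0.01% Tween 20, with an AMC peptide substrate. Fluorescence change (340/450 nm) over 15 min at room temperature, normalized to controls, fitted to 4-parameter Hill.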
Potency is the fitted concentration of half-maximal effect.

SMILES | activity change, negative = inhibition | Potency
CCCCC[C@H](O)/C=C/C=C\C=C\C=C\[C@@H](O)[C@@H](O)CCCC(=O)O | 15% [at 0.59 µM] | –
CC[C@H](C)[C@H](NC(=O)[C@H](C)NC(=O)[C@H](CC(N)=O)NC(=O)[C@H](CCCCN)NC(=O)[C@H](Cc1ccccc1)NC(=O)[C@H](CC(C)C)NC(=O)[C@@H](NC(=O)[C@@H](NC(=O)[C@H](CC(C)C)NC(=O)[C@@H]1CCCN1C(=O)[C@@H](NC(=O)[C@H](CCC(N)=O)NC(=O)[C@H](CO)NC(=O)[C@H](CCCCN)NC(=O)[C@H](CCC(=O)O)NC(=O)[C@H](CO)NC(=O)[C@@H](NC(=O)[C@H](CCSC)NC(=O)[C@H](Cc1ccccc1)NC(=O)CNC(=O)CNC(=O)[C@@H](N)Cc1ccc(O)cc1)[C@@H](C)O)[C@@H](C)O)C(C)C)[C@@H](C)O)C(=O)N[C@H](C(=O)N[C@@H](CCCCN)C(=O)N[C@@H](CC(N)=O)C(=O)N[C@@H](C)C(=O)N[C@@H](Cc1ccc(O)cc1)C(=O)N[C@@H](CCCCN)C(=O)N[C@@H](CCCCN)C(=O)NCC(=O)N[C@@H](CCC(=O)O)C(=O)O)[C@@H](C)CC | 2.8% [at 6.83 µM] | –
Cn1cnc2c(ncn2[C@@H]2O[C@H](CO)[C@@H](O)[C@H]2O)c1=N | 9.7% | –
c1ccc(Oc2nc(NC3CCCCC3)c3[nH]cnc3n2)cc1 | -3.56% | –
C=C1/C(=C\C=C2/CCC[C@]3(C)C([C@H](C)CCCC(C)(C)O)CC[C@@H]23)C[C@@H](O)C[C@@H]1O (stereo partly specified) | 14.5% [at 6.83 µM] | –
Clc1ccc2ncnc(NCc3ccc4c(c3)OCO4)c2c1 | 6.94% [at 104 µM] | –
CCC1Cc2cc(O)ccc2C2=C1c1ccc(O)cc1CC2CC (stereo unspecified) | – | 3.77 µM (active)
COc1c(C=O)c(O)cc2c1C(=O)c1ccccc1C2=O | – | inactive
COCCCCCCCCCCCC(=O)O | 13.2% [at 6.83 µM] | –
CC(C)c1ccc2c(c1)CC[C@H]1[C@](C)(CN)CCC[C@]21C | 1% | –
C/C(O)=C1\C(=O)[C@@H]2[C@H]3c4c[nH]c5cccc(c45)C[C@H]3C(C)(C)N2C1=O | – | inactive
CC12CCC3c4ccc(O)cc4CCC3C1CCC2O (stereo unspecified) | 20.6% | –
CCCN(C/C=C/I)C1CCc2cccc(O)c2C1 (stereo unspecified) | 7.72% | –
C1CCC(NC(=NC2C3CC4CC(C3)CC2C4)N2CCOCC2)CC1 (stereo unspecified) | – | inactive
CO[C@H]1C[C@@H]2CC[C@@H](C)[C@@](O)(O2)C(=O)C(=O)N2CCCC[C@H]2C(=O)O[C@H](C(C)C[C@H]2CC[C@@H](O)[C@H](OC)C2)CC(=O)[C@H](C)/C=C(\C)[C@@H](O)[C@@H](OC)C(=O)[C@H](C)C[C@H](C)/C=C/C=C/C=C/1C (stereo partly specified) | 5.36% [at 25.8 µM] | –
Cc1ccc(/C=C2/CNC/C(=C\c3ccc(C)cc3)C2=O)cc1 | 14.2% | –

SMILES | activity change, negative = inhibition | Potency
c1ccc(CN(CCN(Cc2ccccn2)Cc2ccccn2)Cc2ccccn2)nc1 | 18.4% | –
NC(C(=O)O)[C@H](O)C(=O)O (stereo partly specified) | -0.61% | –
CSCC[C@H](NC(=O)[C@H](Cc1ccccc1)NC[C@@H](NC[C@@H](N)CS)C(C)C)C(=O)O | 12.3% | –
CCCCC(C)(C)[C@H](O)/C=C/[C@H]1[C@H](O)CC(=O)[C@@H]1C/C=C\CCCC(=O)O | 5.54% [at 6.83 µM] | –
COc1ccc(CC(N)C(=O)NC2C(O)[C@H](n3cnc4c(N(C)C)ncnc43)O[C@@H]2CO)cc1 (stereo partly specified) | 4.56% | –
N#CC(C#N)=C(N)/C(C#N)=C/c1ccc2[nH]ccc2c1 | – | inactive
O=c1nc2ccccc2c2n1CC(CN1CCN(c3ccccc3)CC1)N2 (stereo unspecified) | 1.86% | –
COC(=O)[C@H]1C2CC3c4[nH]c5ccccc5c4CCN3CC2CC[C@@H]1O (stereo partly specified) | -13.6% | –
CC(O)(C(=O)Nc1ccc(S(=O)(=O)c2ccccc2)cc1)C(F)(F)F (stereo unspecified) | – | inactive
COc1oc(=O)c2cc(N)ccc2c1Cl | 6.12% | –
CCCCC[C@H](O)/C=C/[C@@H]1[C@@H](CC(=O)CCCCC(=O)O)[C@@H](O)C[C@H]1O | 7.57% [at 6.83 µM] | –
NC(=O)N/N=C/c1ccc(Oc2ccc(F)cc2)cc1 | 4.31% | –
COC(=O)[C@@H](c1ccccc1Cl)N1CCc2sccc2C1 | 4.74% | –
CCCCC(C)(O)C/C=C/[C@H]1[C@H](O)CC(=O)[C@@H]1CCCCCCC(=O)O (stereo partly specified) | 14% [at 6.83 µM] | –
CCCCCCCCCC(=O)OCC(CO)OC(=O)CCCCCCCCC (stereo unspecified) | 1.45% [at 6.83 µM] | –
